We go through 95 sequences from the supplement of paper PMC3334620.

Whole data set: some 33,000 sequences, median “E-score (-0.5 to 0.5)” near -0.01, cut for the highest 2% near 0.26. What follows is part of a selection rich in the highest values, with near analogues and random picks from the rest.

Chain of UniProt P13574 (P13574 whole entry, the tested form may be a part): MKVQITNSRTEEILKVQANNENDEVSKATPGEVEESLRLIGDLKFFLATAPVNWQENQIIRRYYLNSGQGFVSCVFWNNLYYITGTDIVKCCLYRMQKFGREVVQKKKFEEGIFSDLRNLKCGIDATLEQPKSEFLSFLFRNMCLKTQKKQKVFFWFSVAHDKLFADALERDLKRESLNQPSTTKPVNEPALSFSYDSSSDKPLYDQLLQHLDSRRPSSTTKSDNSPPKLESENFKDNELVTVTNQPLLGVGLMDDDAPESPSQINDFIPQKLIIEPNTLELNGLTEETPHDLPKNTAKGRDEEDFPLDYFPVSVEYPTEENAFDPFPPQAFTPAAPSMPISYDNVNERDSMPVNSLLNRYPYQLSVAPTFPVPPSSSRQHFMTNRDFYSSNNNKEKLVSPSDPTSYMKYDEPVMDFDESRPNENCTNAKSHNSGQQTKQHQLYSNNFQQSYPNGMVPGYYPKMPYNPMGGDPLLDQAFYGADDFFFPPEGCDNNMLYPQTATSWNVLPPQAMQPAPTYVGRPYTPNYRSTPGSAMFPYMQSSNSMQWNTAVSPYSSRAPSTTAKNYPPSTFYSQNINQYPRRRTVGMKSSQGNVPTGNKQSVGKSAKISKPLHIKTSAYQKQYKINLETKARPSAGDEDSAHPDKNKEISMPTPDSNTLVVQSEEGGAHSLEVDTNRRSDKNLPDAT

The target of the assay is Ste12 (UniProt P13574). The assay is described as follows: PBM E-score (8-mer binding enrichment) (E-score (-0.5 to 0.5)); higher = stronger / more preferred TF binding. The following applies: protein concentration: 200 nM; construct: GST-DNA-binding domain. In a few lines:
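Detection of bound protein used fluorescent anti-GST, with scans normalised by masliner. The proteins were GST-tagged yeast transcription factors applied at about 100-200 nM to universal all-10-mer Agilent arrays made double-stranded by primer extension. Each ungapped eight-base word, pooled with its reverse complement, was scored with an E-score from the Universal PBM Analysis Suite.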
For the sequence GAGGATTA, the “PBM E-score” value amounted to 0.0342.

As to GTGAAATA, the “PBM E-score” value is 0.169.

With GCCTCCCA, the “PBM E-score” value was -0.104. Turning to CCTTTTAA, the “PBM E-score” value is 0.0649. Consider AAATAGAC, for which the “PBM E-score” value is -0.0352. For AAAAAAAG, the “PBM E-score” value came out at 0.294.

For the sequence AACCCCCG, the “PBM E-score” value is -0.133. For the sequence AAGCAGCC, the “PBM E-score” value was -0.078.

Turning to CGAATCCG, the “PBM E-score” value is 0.0624. On to CAATATAC, for which the “PBM E-score” value stood at 0.116. Consider GACTCTGC, for which the “PBM E-score” value was -0.0845. For CTTGGCTA, the “PBM E-score” value came out at 0.0252.

In the case of ATAGCAAA, the “PBM E-score” value was 0.0867. In the case of TAGTTTGA it was 0.0916; in that of CTGGCTAA, -0.0552. On to GTCTCTCA, for which the “PBM E-score” value was -0.184. Take CGTGATCA: the “PBM E-score” value is -0.00817. With TAAAAAGA, the “PBM E-score” value is 0.248. On to ATAAAGCC, for which the “PBM E-score” value was determined as 0.00222. In the case of AATGTTAT it was 0.265; in that of GCCACCCC, -0.0121; in that of AAGATCAC, -0.0426. With GGTTTTTA, the “PBM E-score” value is 0.166. With ATTAAATC, the “PBM E-score” value is 0.248. Regarding ACGTTTTG, the “PBM E-score” value is 0.222. Consider CTTATGAA, for which the “PBM E-score” value is 0.204.

With CCCTAGTA, the “PBM E-score” value worked out at 0.0343. Next, GGTTTCCA: -0.0565. Consider AATGAAAC, for which the “PBM E-score” value amounted to 0.44. As for AAGTGGGC, the “PBM E-score” value was found to be -0.0304. GCAAAGCC: the “PBM E-score” value came to -0.185.

With AACGAAAC, the “PBM E-score” value was 0.314. In the case of GGGTTTGA, the “PBM E-score” value turned out to be 0.18.

Take GCAGAGGC: the “PBM E-score” value is -0.185. For the sequence CTTTGAAA, the “PBM E-score” value was determined as 0.318.

For the sequence ACTTTCAT, the “PBM E-score” value came to -0.0303.

Take ATTGCGAC: the “PBM E-score” value came to 0.277. With GACCGATA, the “PBM E-score” value amounted to -0.00126.

In the case of AGTGTTTG, the “PBM E-score” value was determined as 0.245.

Regarding AAAACACA, the “PBM E-score” value is 0.198.

As to CCCGCCGA, the “PBM E-score” value is -0.0475. Take ACCGGTGC: the “PBM E-score” value stood at -0.0741. Next, CACTTAAC: -0.121; AATAAAAA: 0.229; CTGTTTGA: 0.308.

With GGCGGGAA, the “PBM E-score” value worked out at 0.00719. Next, ATGTCTGG: 0.0356; ACGGTTTC: 0.2. As to CTTTCTTA, the “PBM E-score” value was 0.0052. Consider CCCCACCA, for which the “PBM E-score” value was 0.102.

In the case of AAACATCC, the “PBM E-score” value is 0.249.

In the case of CGGCCCCG, the “PBM E-score” value is 0.0097. As to GGTTAGCA, the “PBM E-score” value was -0.0625. For CGGAATAC, the “PBM E-score” value worked out at 0.134.

In the case of GGTGGGAA, the “PBM E-score” value is 0.127. In the case of AAAACACC, the “PBM E-score” value is 0.213. Take AATTAATT: the “PBM E-score” value worked out at 0.254. On to AAAACAGA, for which the “PBM E-score” value worked out at 0.295.

For the sequence AGGGGAGG, the “PBM E-score” value turned out to be 0.348. Next, ACAACCAA: 0.0252; AAATTAGA: 0.283; CTGTTACC: -0.03. Regarding AGGGCGGG, the “PBM E-score” value stood at 0.296.

Take GGCCAAAA: the “PBM E-score” value was 0.0718. Turning to TCTCTCAA, the “PBM E-score” value was 0.0783. On to ACGTTTAA, for which the “PBM E-score” value stood at 0.0563. As to AGTAAAAT, the “PBM E-score” value amounted to 0.122. ACGCTCTC: the “PBM E-score” value was -0.122. On to AGGAAACG, for which the “PBM E-score” value was -0.105. As to GGAATGGA, the “PBM E-score” value came out at 0.0113. Next, CCAAAAAC: 0.216; CTCTTATA: 0.267; CACGTTTC: 0.285. Regarding ATTATTTG, the “PBM E-score” value was 0.106. Next, CGTGTTTC: 0.36; ATTCGAAC: 0.105. Next, TGGTGACA: 0.048; CCGTTTTA: 0.304; CCCCACCG: 0.137.

GCGTTTAC: the “PBM E-score” value was -0.0566.

GTATGAGA: the “PBM E-score” value was -0.0324. As for CACTCCAG, the “PBM E-score” value amounted to -0.019. In the case of GTCTGAAC, the “PBM E-score” value stood at 0.114. With CTATAAAA, the “PBM E-score” value came to 0.235.

Consider CGCGCGGC, for which the “PBM E-score” value worked out at 0.306. Consider ACTTCCCT, for which the “PBM E-score” value was -0.0919. Turning to ATTTAAAC, the “PBM E-score” value was 0.207. GCCGCGGA: the “PBM E-score” value is 0.0303.

As to CAAACTTC, the “PBM E-score” value turned out to be 0.124. Turning to AACATTTA, the “PBM E-score” value stood at 0.29. In the case of ATTTTGTG it was 0.281; in that of GACTCTAA, 0.115.

As to TGCCTGAA, the “PBM E-score” value came to -0.0642.

For the sequence CTACCGAA, the “PBM E-score” value was found to be -0.131.

With GCTTGGGA, the “PBM E-score” value was -0.164.
